Sampled rows, rich in hits. Any-hit rate of the full collection: about 3.8%.
ERa coact inh – ER-alpha (human) coactivator binding inhibition. P03372. TR-FRET ER-alpha LBD / SRC-1 peptide, estradiol-bound. inhibition, % at 25.6 µM. 1.7% of 86,000 active. AID 629; in the data active = inhibition above about 50%
ERb SRC1 inh – ER-beta (human) coactivator binding inhibition; Q92731; AID 633; TR-FRET ER-beta LBD / SRC1-Cy5 peptide binding; receptor agonist-loaded with 1 µM estradiol; inhibition, % at 25.6 µM; 1.3% of 86,000 active;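 active = compounds whose percent inhibition of the receptor-coactivator binding signal exceeds about 50% in the single-dose screen, limit read from the data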
hDAT+cocaine – human DAT dopamine uptake with cocaine, either direction; Q01959; LLC-PK1 hDAT cells, [14C]-dopamine uptake with cocaine IC80; actives deviate in either direction; B-score at 10 µM; 1.3% of 110,000 active; AID 449768;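 active = Z score or B-score, a plate-position-corrected score, falls beyond the plate's 99.7% confidence bounds, in either direction; inactive = both scores lie inside the 99.7% bounds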
Target sequence (Q01959 whole entry, looked up): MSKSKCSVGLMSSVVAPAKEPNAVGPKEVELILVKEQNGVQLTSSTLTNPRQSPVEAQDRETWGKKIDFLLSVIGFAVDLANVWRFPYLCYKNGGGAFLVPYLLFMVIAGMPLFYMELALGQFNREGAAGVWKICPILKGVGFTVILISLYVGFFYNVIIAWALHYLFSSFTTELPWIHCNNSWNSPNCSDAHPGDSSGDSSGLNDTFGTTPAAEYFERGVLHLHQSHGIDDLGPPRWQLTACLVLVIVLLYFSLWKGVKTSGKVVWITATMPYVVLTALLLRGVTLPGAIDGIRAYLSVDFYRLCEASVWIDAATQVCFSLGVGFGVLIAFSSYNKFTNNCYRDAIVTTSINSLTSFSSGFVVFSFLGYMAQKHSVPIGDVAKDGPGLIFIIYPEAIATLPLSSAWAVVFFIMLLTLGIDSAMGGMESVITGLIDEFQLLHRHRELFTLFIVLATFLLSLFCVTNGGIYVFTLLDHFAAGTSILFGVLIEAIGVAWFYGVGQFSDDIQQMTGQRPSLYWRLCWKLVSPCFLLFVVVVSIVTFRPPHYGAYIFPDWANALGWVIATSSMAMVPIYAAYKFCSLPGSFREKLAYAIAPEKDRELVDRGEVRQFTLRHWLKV
MT1-MMP txn act – activates MT1-MMP transcription; 0.16% of 86,000 active; AID 750; activation factor at 10 µM; HT1080 MT1-MMP promoter luciferase reporter, luminescence, overnight; active compounds read high;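 active = activation factor of at least 2 for MT1-MMP transcription at 10 µM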
ERa coact pot – ER-alpha (human) coactivator binding potentiation. coactivator binding (% of control), % at 25.6 µM. TR-FRET ERalpha-LBD/SRC-Cy5 coactivator binding, 2 h; 100 = basal binding, no effect. 1.3% of 86,000 active. P03372; in the data active = activity above about 200%;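 also: binding measured in presence of low estradiol as agonist stimulus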
Large screens that a line does not name were inactive; [ ] = another dose, or the depositor's remark.

CCOC(=O)C1=C(N)n2c(s/c(=C/c3ccco3)c2=O)=C(C(=O)OC)C1c1ccco1 (stereo not drawn)	none
NC(=O)CC[C@@H]1NC(=O)[C@@H]2CCCN2C(=O)c2cc([N+](=O)[O-])cc(I)c2NCCCC[C@@H](C(=O)NC(CC(=O)O)C(N)=O)NC1=O (stereo partly drawn)	none (no result: ERa coact inh, ERb SRC1 inh, MT1-MMP txn act, ERa coact pot)
O=C(N/N=C/c1cccc(Oc2ccc([N+](=O)[O-])cc2[N+](=O)[O-])c1)c1cncc(Br)c1	ERa coact inh 96
Cc1ccc(/C(N)=N/OC(=O)c2ccco2)cc1	none
CCOc1ccc(NC(=O)c2ccc(S(=O)(=O)N(C)C)cc2)cc1	none
Cc1ccc(-c2nnc(Nc3ccccc3)c3ccccc23)cc1S(=O)(=O)NCC1CCCO1 (stereo not drawn)	none (no result: ERa coact inh, ERb SRC1 inh, MT1-MMP txn act, ERa coact pot)
O=C(Nc1ccc2oc(-c3ccccc3Cl)nc2c1)c1ncn[nH]1	ERa coact inh 67[fluorescence artefact?], ERb SRC1 inh 50[fluorescence artefact?], ERa coact pot 224[fluorescence artefact?]
CCOC(=O)c1ccc2c(c1)nc(SC/C(O)=C(\C#N)c1nc3ccccc3[nH]1)n2CC	none
CCOC(=O)C(C)c1ccc2cc(OC)ccc2c1 (stereo not drawn)	hDAT+cocaine -4.22
C=C(Cl)COc1ccc2c(CCC)cc(=O)oc2c1	none
Cc1ccc(-c2cc(-c3ccc4c(c3)OCO4)c(C#N)c(N)n2)o1	ERa coact inh 82[fluorescence artefact?]
CCC1=C2CC[C@H]3C(=O)N(C)C(=O)[C@H]3[C@H]2[C@@]2(Cc3ccccc3)C(=NCCc3c[nH]c4ccccc34)OC(=O)N2C1=O	none (no result: ERa coact inh, ERb SRC1 inh, hDAT+cocaine, ERa coact pot)
O=C(CCCCCCN1C(=O)c2ccccc2C1=O)N1CCC(c2ccccc2)C1 (stereo not drawn)	hDAT+cocaine 3.4
CCn1c(SCc2nc3ccccc3[nH]2)nnc1-c1ccncc1	none
COc1ccc(CC(=O)Nc2cc(C)c3c(=O)oc4ccccc4c3n2)cc1	ERb SRC1 inh 53[fluorescence artefact?], ERa coact pot 243
O=C(N/C=N/OCc1cccc(C(F)(F)F)c1)N1OC[C@@H]2COc3ccc4ccccc4c3[C@@H]21	none (no result: MT1-MMP txn act)
CC1=C(C(=O)OCc2ccccc2)C(c2ccccc2OC(=O)c2cccs2)NC(=O)N1CCCC(=O)O (stereo not drawn)	none (no result: ERa coact inh, ERb SRC1 inh, hDAT+cocaine, ERa coact pot)
CN(c1ccc(Cl)cc1)c1cc(=O)n(C)c2ccccc12	hDAT+cocaine 3.07
CCc1nnc(NC(=O)C(=O)NCCOC(=O)c2ccccc2)s1	none (no result: ERa coact inh, ERb SRC1 inh, MT1-MMP txn act, ERa coact pot)
COC(=O)c1cc(COc2ccc3c(c2)oc(=O)c2ccccc23)c(C)o1	ERa coact pot 229.5
CN1CCN(c2nc(C#N)cc(-c3ccccc3)n2)CC1	none
COCCOC(=O)C1=C(C)NC(SCC(=O)NC(C)(C)C)=C(C#N)C1c1ccco1 (stereo not drawn)	none
COc1ccc(CCNC(=O)CSc2nnc(-c3ccccc3)o2)cc1OC	none
C=C(C)C(=O)Nc1cccc(C2=NOC3(C2)C[C@@H](C(N)=O)N(C(=O)/C=C/C=C/C)C3)c1 (stereo partly drawn)	none (no result: ERa coact inh, ERb SRC1 inh, MT1-MMP txn act, ERa coact pot)
Cc1noc(C)c1CSc1nnc(-c2ccncc2)n1-c1cccc(Cl)c1C	none
O=C(Nc1ccc2oc(-c3cccc4ccccc34)nc2c1)c1ncn[nH]1	none (no result: ERa coact inh, ERb SRC1 inh, MT1-MMP txn act, ERa coact pot)
N#Cc1c(NC(=O)CSc2ncnc3sccc23)oc(-c2ccco2)c1-c1ccco1	ERa coact inh 90[fluorescence artefact?], ERb SRC1 inh 73[fluorescence artefact?]
CCOC(=O)c1c(C)oc2c1c(C(c1ccccc1)N1CCOCC1)c(O)c1ccccc12 (stereo not drawn)	none (no result: ERa coact inh, ERb SRC1 inh, MT1-MMP txn act, ERa coact pot)
Cc1cc(=O)oc2cc(OCC3CC(c4ccc(N(C)C)cc4)=NO3)ccc12 (stereo not drawn)	ERa coact inh 51[fluorescence artefact?]
CN(C)S(=O)(=O)c1ccc2c(c1)c(=O)c(C(=O)NCCCN1CCCCCC1)cn2C	ERa coact inh 62[fluorescence artefact?]
O=C(Nc1ccccc1C(=O)O)c1ccc2ccccc2n1	ERb SRC1 inh 90.7[fluorescence artefact?]
COc1cc(C(=O)N2CCC(O)(c3ccccc3)CC2)cc(OC)c1OC	none (no result: ERa coact inh, ERb SRC1 inh, MT1-MMP txn act, ERa coact pot)
Cc1ccccc1N1CCN(C(=O)c2ccccc2NC(=O)C2CC=CCC2C(=O)O)CC1 (stereo not drawn)	hDAT+cocaine 2.1 (no result: ERa coact inh, ERb SRC1 inh, MT1-MMP txn act, ERa coact pot)
COc1ccc2cc3cc(C(=O)NC(C)C)oc3nc2c1	hDAT+cocaine -8.18
Cc1c(CNCc2cccs2)c(C(=O)O)c(C)n1Cc1ccccc1	ERa coact pot 229.1[fluorescence artefact?]
CCc1nnc(NC(=O)c2ccc(-c3cccc(C(F)(F)F)c3)o2)s1	hDAT+cocaine -7.61
Cc1ccc(N2C(=O)C(c3c(C)[nH]n(-c4ccccc4)c3=O)(C(F)(F)F)C3=C2CC(C)(C)CC3=O)cc1 (stereo not drawn)	hDAT+cocaine -5.1
CSc1nc2sc3c(c2c(=O)n1C)CCCC3	none
O=c1[nH]c2c(s1)C(c1ccc(O)cc1)C1C3CCC(C3)C1S2 (stereo not drawn)	ERa coact inh 69.8 (no result: MT1-MMP txn act)
COC(=O)c1ccc(CSc2nnc(Nc3ccccc3OC)s2)o1	hDAT+cocaine 3.5 (no result: ERa coact inh, ERb SRC1 inh, ERa coact pot)
COc1ccc2nc(NC(=O)c3cc(C)oc3C)sc2c1	ERa coact pot 208
COc1ccc(CCn2c(SCC(=O)Nc3cc(C)on3)nc3ccsc3c2=O)cc1OC	ERa coact pot 314 (no result: hDAT+cocaine)
CC(=O)OCC(=O)NCC(=O)c1c[nH]c2ccccc12	none (no result: ERa coact inh, ERb SRC1 inh, ERa coact pot)
CCCc1nc2sc3c(SCC(=O)NCc4ccco4)ncnc3c2c2c1CCC2	ERa coact pot 255[fluorescence artefact?]
CC(C)C(=O)Nc1ccc2oc(-c3cc(F)c(F)cc3Cl)nc2c1	ERa coact pot 217
Cc1ccccc1Cn1cc(NC(=O)CSc2nc3c(c(C(F)(F)F)n2)CCc2ccccc2-3)cn1	none (no result: ERa coact inh, ERb SRC1 inh, MT1-MMP txn act, ERa coact pot)
CC(=O)C(C(C)=O)c1c(Cl)c(O)c(O)c2c(C(=O)c3ccccc3)coc12	ERb SRC1 inh 55[fluorescence artefact?]
CCn1c(=O)c(C(=O)NCc2cccnc2)c(O)c2ccccc21	hDAT+cocaine -8.4
COc1ccccc1Nc1nc(N)nc(CN2CCN(Cc3ccccc3)CC2)n1	none
Nc1nnc(-c2ccco2)s1	none
Cc1c(Cl)cccc1-n1c(SCC(=O)N(C)Cc2ccccc2)nnc1-c1ccncc1	hDAT+cocaine 3.8
CC[C@@H](C)[C@@H](C(=O)N1CCNCC1)n1cc(CCC(=O)O)nn1	none (no result: ERa coact inh, ERb SRC1 inh, MT1-MMP txn act, ERa coact pot)
CCC(=O)c1cn([C@@H](CCC(OC)OC)CC(=O)OC(C)(C)C)cc1CC	none (no result: ERa coact inh, ERb SRC1 inh, MT1-MMP txn act, ERa coact pot)
CCCSc1nnc(Cn2c(=O)sc3ccccc32)n1-c1ccccc1	ERb SRC1 inh 86[fluorescence artefact?]
CCC(C(=O)NCc1ccco1)N(C(=O)CNS(=O)(=O)c1ccccc1)C1CCCCC1 (stereo not drawn)	hDAT+cocaine 4.5
Cn1c(-c2sccc2OCc2ccccc2)n[nH]c1=S	hDAT+cocaine -10 (no result: ERa coact inh, ERb SRC1 inh, MT1-MMP txn act, ERa coact pot)
Cc1nc(SC2CC(=O)N(c3ccc([N+](=O)[O-])cc3)C2=O)nc2c1CCCC2 (stereo not drawn)	none (no result: ERa coact inh, ERb SRC1 inh, MT1-MMP txn act, ERa coact pot)
COC(=O)[C@@]1(Cc2ccc(OC)cc2)[C@H]2c3cc(C(=O)N(C)C)n(Cc4ccsc4Br)c3C[C@H]2CN1C(=O)c1ccccc1	none (no result: ERa coact inh, ERb SRC1 inh, hDAT+cocaine, ERa coact pot)
Cc1c(C(=O)N2CCCCC2)sc(NC(=O)C23CC4CC(CC(C4)C2)C3)c1C#N	none
CCN(Cc1cc2cc(OC)ccc2[nH]c1=O)C(=O)c1ccncc1	none
Cc1cccc(N=C2NC(=O)/C(=C3/C(=O)N(C)c4ccccc43)S2)c1C	ERa coact inh 61
COc1ccc(CCNC(=O)c2cc3sc(Cl)cc3n2C)cc1OC	hDAT+cocaine 2.29
COC(=O)C1=C(C(=O)OC)[C@@H]2Nc3ccccc3[C@@]23C[C@@H](C(=O)OC)N(C(C)=O)C3=N1	none (no result: ERa coact inh, ERb SRC1 inh, MT1-MMP txn act, ERa coact pot)
